Results filed as inconclusive are left out. Activity calls are given as the source filed them. How the source made its calls: active means hit-call score of the fitted dose curve at least 0.9, where 1 is the maximum; inconclusive means response in the unintended direction; inactive means score below 0.9.
Biological target: Estrogen-related receptor gamma (Homo sapiens) (UniProt P62508)
Test: ATG_ERRg_TRANS: Attagene TRANS-FACTORIAL HepG2 Assay for human Estrogen-Related Receptor gamma (ERRg) (AID 2282977);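 further: hits increase reporter signal over DMSO so potencies reflect activators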
Settings: HepG2 Attagene TRANS reporter, ERRg transactivation
Protocol: ATG_TRANS is a cell-based, multiplexed-readout assay that uses HepG2, a human liver cell line, with measurements taken at 24 hours after chemical dosing in a 24-well plate.ATG_ERRg_TRANS is one of 30 assay component(s) measured or calculated from the ATG_TRANS assay. It is designed to make measurements of mRNA induction, a form of inducible reporter, as detected with fluorescence intensity signals by Reverse transcription polymerase chain reaction (RT-PCR) and Capillary electrophoresis technology.Data from the assay component ATG_ERRg_TRANS was analyzed into 1 assay endpoint. This assay endpoint, ATG_ERRg_TRANS, was analyzed in the positive analysis fitting direction relative to DMSO as the negative control and baseline of activity. Using a type of inducible reporter, measures of mRNA for gain-of-signal activity can be used to understand the reporter gene at the transcription factor-level as they relate to the gene ESRRG. Furthermore, this assay endpoint can be referred to as a primary readout, because this assay has produced multiple assay endpoints where this one serves a reporter gene function. To generalize the intended target to other relatable targets, this assay endpoint is annotated to the nuclear receptor intended target family, where the subfamily is steroidal.
Human liver HepG2 cells are transiently transfected with multiple reporter transcription units (MRTUs) in 6-well plates using FuGene 6 reagent (Roche; 3 ml FuGene/1 mg DNA). The MRTU constructs are regulated by a cis-regulating element (promoter). […] A major difference between the CIS and TRANS system is that in CIS activities of endogenous TFs are measured, whereas the TRANS assay evaluates changes in activities of exogenous, chimeric NR-Gal4 proteins. […] At the end of 24 hour incubation, total RNA was isolated using TriZol reagent (Invitrogen). The isolated RNA is then reverse-transcribed using oligo(dT) primer and Mo-MLV reverse transcriptase (Invitrogen) with DNAse I (Ambion) treatment for 30 min. The one-tenth of the produced cDNA was amplified by PCR using Taq DNA polymerase (Invitrogen) and two reporter sequence-specific primers. The PCR products were fluorescently labeled by primer extension with 6-arboxyfluorescein (6-FAM) 5'-labeled reporter sequence-specific primer (2 min at 95 C, 20 s at 68 C and 10 min at 72 C) and these products were digested with 5U of HpaI (New England Biolabs) for 2h at 37 C. The fragments were purified using Qiaquick PCR columns (Qiagen), analyzed on an ABI 3130xL genetic analyzer (Applied Biosystems) with peak positions identified by using a set of X-rhodamine (ROX)-labeled MapMarker1000 molecular weight standards (BioVentures). The raw capillary electrophoresis data was processed using Attagraph software (Attagene).

Estrogen-related receptor gamma (Homo sapiens), sequence (P62508 whole entry, looked up): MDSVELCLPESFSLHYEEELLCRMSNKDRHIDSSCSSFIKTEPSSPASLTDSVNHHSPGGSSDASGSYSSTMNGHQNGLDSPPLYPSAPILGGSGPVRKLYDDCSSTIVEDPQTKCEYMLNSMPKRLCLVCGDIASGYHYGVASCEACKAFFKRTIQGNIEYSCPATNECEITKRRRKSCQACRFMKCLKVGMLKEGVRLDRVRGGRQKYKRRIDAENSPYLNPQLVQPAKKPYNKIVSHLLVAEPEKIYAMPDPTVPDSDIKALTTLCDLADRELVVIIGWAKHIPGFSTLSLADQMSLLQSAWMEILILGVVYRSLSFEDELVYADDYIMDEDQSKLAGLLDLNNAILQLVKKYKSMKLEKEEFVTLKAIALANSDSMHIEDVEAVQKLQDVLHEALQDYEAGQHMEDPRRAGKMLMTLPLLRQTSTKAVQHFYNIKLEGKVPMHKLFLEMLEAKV

outcome, inactive:
Nc1ccc(N)c2c1C(=O)c1ccccc1C2=O, CN(C)CCOC(C)(c1ccccc1)c1ccccn1 (stereo not given), CCCCOC(=O)CCCCCCCC(=O)OCCCC, C=Cc1ccncc1, [Cl][Au]([Cl])[Cl], CN(C)c1ccncc1, C[Si]1(C)O[Si](C)(C)O[Si](C)(C)O1, COC(=O)c1cccnc1, CCc1ccc(O)cc1, CCN(CCC#N)c1ccc(N=Nc2ccc([N+](=O)[O-])cc2)cc1, COC(=O)c1ccc(C)cc1C1=NC(C)(C(C)C)C(=O)N1 (stereo not given) (tested in a mixture with another compound), C[C@H]1C[C@@H](O)CC(C)(C)C1, CCCCCCOC(=O)C(C)C, COc1cc([C@@H]2c3cc4c(cc3[C@@H](O[C@@H]3O[C@@H]5CO[C@@H](C)O[C@H]5[C@H](O)[C@H]3O)[C@H]3COC(=O)[C@H]23)OCO4)cc(OC)c1O, c1ccc(CCc2ccccc2)cc1, C/C=C(\C)C(=O)OCCc1ccccc1, C=CC(=O)OCCC#N, CCC(C)=O, Oc1c(Cl)cc(Cl)c(Cl)c1Cc1c(O)c(Cl)cc(Cl)c1Cl, COc1ccc(OC)c(N=Nc2c(O)ccc3ccccc23)c1, CC(O)C1CCCCC1 (stereo not given), COc1cc(CCC(C)=O)ccc1O, N#Cc1ccc(CC(=O)c2cccc(C(F)(F)F)c2)cc1, CC(C)(C)CC(C)(C)c1ccc(OCCOCC[N+](C)(C)Cc2ccccc2)cc1, CC(=O)OCCCc1ccccc1, CN1CCOCC1, O=[N+]([O-])c1ccc(O)cc1C(F)(F)F, O=C1OC(=O)c2c(Cl)c(Cl)c(Cl)c(Cl)c21, Cc1ncc([N+](=O)[O-])n1CCO, CCCCCC(C)=O, O=C(O)c1ccc(O)cc1, COc1ccc(CCN2CCC(Nc3nc4ccccc4n3Cc3ccc(F)cc3)CC2)cc1, COc1ccccc1[N+](=O)[O-], Cc1cc(S(=O)(=O)O)ccc1N=Nc1c(O)ccc2ccccc12, COC(=O)C=C(C)CCC=C(C)C, COC(=O)c1ccc([N+](=O)[O-])cc1, CCCN(CCC)S(=O)(=O)c1ccc(C(=O)O)cc1, Cc1ccc(S(=O)(=O)Oc2ccc(N=Nc3ccc(-c4ccc(N=Nc5c(O)ccc6cc(S(=O)(=O)O)cc(S(=O)(=O)O)c56)c(C)c4)cc3C)cc2)cc1, CCCCCCCCCCCC(=O)OC[C@@H](O)[C@H]1OC[C@H](O)[C@H]1O, IC(I)I

From PubChem BioAssay (EPA / NIEHS)
